# D1 ag: activates the human D1 dopamine receptor; HEK293 T-REx D1 cells, calcium flux, agonist mode; P21728; hit rate 1% among 360,000; activation, % at 2 µM; further: 0% is about no effect
# Target sequence (P21728 whole entry, looked up): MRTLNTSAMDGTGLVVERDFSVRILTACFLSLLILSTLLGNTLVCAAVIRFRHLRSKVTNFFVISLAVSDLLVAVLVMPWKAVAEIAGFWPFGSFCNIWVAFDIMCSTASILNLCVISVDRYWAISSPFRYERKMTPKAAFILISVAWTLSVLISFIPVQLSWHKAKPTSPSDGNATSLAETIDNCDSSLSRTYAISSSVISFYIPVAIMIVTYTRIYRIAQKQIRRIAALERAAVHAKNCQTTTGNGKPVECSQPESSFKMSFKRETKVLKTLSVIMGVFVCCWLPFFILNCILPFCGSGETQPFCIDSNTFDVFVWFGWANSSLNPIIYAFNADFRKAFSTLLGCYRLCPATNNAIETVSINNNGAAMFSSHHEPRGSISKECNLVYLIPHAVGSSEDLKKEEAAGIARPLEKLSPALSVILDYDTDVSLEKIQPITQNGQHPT
#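 Agonism was scored from calcium flux recorded over 180 s (1 read/s) after pintool compound addition, following a 10-cycle baseline. Cells were inducible force-coupled HEK293 TREx D1, plated overnight at 30 C and loaded with no-wash calcium dye.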
# D1 antag: antagonists of human D1 dopamine receptor. AID 504652. HEK293 TREx D1 cells, calcium flux, dopamine EC80; active compounds read low. hit rate 3.2% among 360,000. activity change, negative = inhibition, % at 10 µM; in the data active means activity change below about -30%; further: on the % scale 0 is the no-effect control and ±100 the full control effect
#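 Compound effects on dopamine-evoked calcium signalling were measured in tetracycline-induced HEK293 Trex D1 cells. Dopamine at EC80 followed a 180 s compound pre-read, and fluorescence was tracked kinetically for 180 s more.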
# TRHR enhancer: TRH receptor (human) allosteric enhancement | enhancement, % at 2 µM | AID 493056 | hit rate 0.66% among 360,000 | P34981 | TRHR cells, fluo-8 calcium fluorescence, EC20 TRH enhancement; in the data active means enhancement above about 30%; further: 0% is about no effect
#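 TRHR-expressing cells loaded with fluo-8 calcium dye were read kinetically (ex 480/em 530) during compound addition, then stimulated with an EC20 of TRH (10 nM final). Enhancement of the Gq-mediated intracellular calcium response was scored.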
# TRHR agonist: activates the human TRH receptor. hit rate 0.18% among 360,000. P34981. TRHR cells, calcium flux fluo-8, FDSS agonist mode. activation, % at 2 µM. AID 493084; further: 0% is about no effect
#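 Read-out: compound-evoked intracellular calcium rise in TRHR cells, fluo-8 dye, kinetic FDSS fluorescence at 1 s/cycle following a 10-cycle baseline. Cells cultured overnight before dye loading (30 min–1.5 h, RT).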
# D1 potentiator: human D1 dopamine receptor positive modulation. P21728. HEK293 TREx D1 cells, calcium flux, dopamine EC20 potentiation. potentiation, % at 10 µM. hit rate 0.036% among 360,000. AID 504651; in the data active means potentiation above about 30%; further: 0% is about no effect
# Starred values were filed as active, the others as inactive; · = not tested or not shown; ! = not confirmed by another sample. The list is not random: actives were taken first. Their share in the collection is about 4.7%. Unless noted, no stated cut-off is given here; in the data, active means activation above about 30%; inactive means the rest.
SMILES,D1 ag,D1 antag,TRHR enhancer,TRHR agonist,D1 potentiator
O=C(Nc1ccc(-c2nc3ccccc3s2)c(OC(=O)c2ccccc2)c1)c1ccccc1,4,1,19,0,-8
COc1cccc(-c2csc(N3CCN(CC(=O)Nc4ccc5c(c4)OCO5)CC3)n2)c1,0,-2,-3,-1,-9
Cc1ccc(CNS(=O)(=O)c2c(C(=O)N3CCCCCC3)c(C)n(C)c2C)cc1,10,-1,-1,0,-3
Cc1oc(-c2cccc(Br)c2)nc1Cn1c(SCc2cccc(F)c2)nc2cccnc21,4,5,8,2,-2
CCOC(=O)C(C(=O)N(C)C)c1ncc(C(F)(F)F)cc1Cl (stereo not drawn),0,-46*,14,0,3
CCCCOc1ccc(CSc2nnc(C)n2N)cc1[N+](=O)[O-],1,-19,1,1,8
O=C(O)CC1c2ccccc2C=Cc2ccccc21,0,-32*,-2,0,-6
O=[N+]([O-])c1c(Nc2ccc(O)cc2)cc(Cl)c2nonc12,3,-42*,-16,0,-4
COc1cccc(C(=O)Oc2c(Br)cc(Br)cc2/C=N/NC(=O)c2cc(C)[nH]n2)c1,10,-32*,-6,2,-3
O=C(CN1CCN(c2ccc([N+](=O)[O-])cc2)CC1)Nc1ccccn1,16,-14,0,0,-8
Cc1ccccc1OCC(=O)Nc1ccc(Cc2ccncc2)cc1,16,-44*,2,0,-3
Cc1cc([N+](=O)[O-])nn1Cc1ccc(C(=O)N/N=C/c2ccc(O)cc2O)cc1,1,-33*,3,0,-5
Cc1ccc(CNC(=O)C2CCCN(c3nnc(-n4c(C)ccc4C)s3)C2)cc1 (stereo not drawn),-3,9,1,-2,-3
CN(C)CCCNS(=O)(=O)c1ccc(N2CCC(c3ccc(Cl)cc3)=N2)cc1,42*,-19,4,0,-6
CCCCC(CC)CNC(=O)CCS(=O)(=O)c1cccc2nonc12 (stereo not drawn),3,-56*,2,-1,-2
COc1cccc(NC(=O)CCSc2nc(-c3ccco3)cc(C(F)(F)F)n2)c1,4,1,0,1,-8
Cc1ccc(NC(=O)Cn2c(=O)n(Cc3nc(C)no3)c(=O)c3ccccc32)c(Cl)c1,-1,7,1,0,0
O=C(CSC1=Nc2ccccc2C2=NC(Cc3ccccc3)C(=O)N12)Nc1ccccc1C(F)(F)F (stereo not drawn),0,-11,-2,-1,0
COc1cccc(C(=O)c2cn(CC(=O)Nc3ccc4c(c3)OCCO4)c3nc(C)ccc3c2=O)c1,1,41,-2,0,-3
COc1ccc(CN2CCCC(C(=O)Nc3cccc(-n4cccn4)c3)C2)cc1 (stereo not drawn),13,-53*,3,0,-4
COc1ccc(OC)c(CCNC(=O)c2ccc3c(c2)N(Cc2ccc(C)cc2)CCS3)c1,2,7,-6,0,-2
O=C(NNS(=O)(=O)c1ccccc1)Nc1ccc(F)cc1,1,-36*,-9,0,-7
CN1N=C2c3ccccc3CCC2C1c1ccc(C(F)(F)F)cc1 (stereo not drawn),4,-82*,0,0,1
CCOc1ccccc1NC(=O)COC(=O)Cc1ccc(-c2ccccc2)cc1,39*,-37*,-2,-1,-5
CCOc1ccc(NC(=O)CC2C(=O)N(c3ccc(F)cc3)C(=O)N2CCc2sccc2C)cc1 (stereo not drawn),1,3,42*,1,1
SMILES,D1 ag,D1 antag,TRHR enhancer,TRHR agonist,D1 potentiator
COc1ccc(NC(=O)NC2COc3ccccc3C2)c(OC)c1 (stereo not drawn),-2,-5,4,0,-2
O=C(O)COc1ccc(C(=O)c2ccccc2)cc1,6,-30*,-1,0,-2
O=[S+]([O-])(c1c(F)cccc1F)N1CCN([S+](=O)([O-])c2cccc3nonc23)CC1,1,3,-4,1,-1
CN(C)c1ccc(/C=C(/NC(=O)c2ccccc2)C(=O)NCCCn2ccnc2)cc1,34*,-15,0,6,-1
CN(C)Cc1c(O)ccc2cc(-c3nc4ccccc4n3C)c(=O)oc12,22,3,40*,23,-3
CSc1cccc(NC(=S)NCCCN2CCN(c3ccc(F)cc3)CC2)c1,11,-76*,-8,1,-5
CC(CC(=O)Nc1cccc(S(=O)(=O)N2CCCCC2)c1)c1ccccc1 (stereo not drawn),10,-5,-9,1,-1
CCCCn1c(=O)c2oc3ccccc3c2n(Cc2ccc(C)cc2)c1=O,1,-9,6,0,-2
COc1ccc(C(=O)Nc2nc(CC(=O)NCCc3ccccc3OC)cs2)cc1,-1,0,-9,-1,5
Cc1cc2c(n1-c1ccc(C(=O)NCc3ccccc3Cl)cc1)CCCC2,0,-11,1,0,2
Cc1ccc(CS(=O)(=O)CCC(=O)NCc2cccs2)cc1,-1,-32*,3,-1,-8
COc1ccc(F)cc1S(=O)(=O)N1CCCN(S(=O)(=O)c2cc(F)ccc2OC)CC1,9,-30*,-4,1,0
Oc1ccc(Br)cc1-c1nc2cnccn2c1NC1CCCC1,1,-27,-4,-1,-5
O=C(C1=NN(c2ccccc2)C2C(=O)N(c3cccc(Cl)c3)C(=O)C12)c1ccccc1 (stereo not drawn),104*,15,7,41*,-1
Cc1ccc(S(=O)(=O)Nc2nc3n(n2)C(c2ccc(Cl)cc2)C=C(c2ccccc2)N3)cc1 (stereo not drawn),11,19,-3,0,-1
COc1ccccc1Nc1nc(NCCO)c2ccccc2n1,1,0,-1,0,-5
CCCCn1c(N)c(N(CCOC)C(=O)c2ccc(F)c(S(=O)(=O)N3CCOCC3)c2)c(=O)[nH]c1=O,2,-3,1,-1,-3
NC(=O)c1c(N)sc2c1CCCC2,2,-6,4,0,1
Cc1ccc(CN(Cc2ccco2)S(=O)(=O)c2ccc(S(=O)(=O)NCC3CCCO3)cc2)cc1 (stereo not drawn),23,-36*,-1,0,-4
CCN(CC)c1ccc2nc3c4ccccc4c(=O)cc-3oc2c1,42*,-25,-3,16,-4
Cc1[nH]c2ccccc2c1/C=N/NC(=O)c1cc(-c2cccs2)[nH]n1,0,-31*,4,0,-13
CC(=O)Nc1ccc(OCC(O)Cn2cccn2)cc1 (stereo not drawn),1,-35*,-7,0,3
Cc1ccc(-c2nc(Nc3ccc(O)cc3)c3ccccc3n2)cc1,0,-23,2,2,-6
O=C(O)CC1Sc2ccccc2NC1=O (stereo not drawn),2,-15,2,0,4
CCOc1ccc(S(=O)(=O)NCCC(=O)NCC(c2ccc(F)cc2)N2CCOCC2)cc1 (stereo not drawn),1,-78*,2,0,-17
CCOC(=O)c1ccc(NC(=O)c2n[nH]c(=O)c3ccccc23)cc1,3,-7,14,0,0
COc1ccc(C2(C)NC(=O)N(CC(=O)c3cc(C)n(C4CC4)c3C)C2=O)cc1 (stereo not drawn),64*,-9,4,12,-3

# Screening results as filed in PubChem BioAssay.
